Reference: PubChem BioAssay AID1650 (Southern Research Specialized Biocontainment Screening …, 2009)
Entries with a potency or affinity are not part of this list. The source made the active and inactive calls. No rule for the calls is given here.

Test: host cell cytotoxicity of antiviral hits, dose response, cytotoxicity control for West Nile virus antiviral project, secondary assay (AID 1650)
Conditions: Mammalian host cell viability, cytotoxicity counter-screen; series mostly up to 10 µM; viability: at the top concentration

Row | Structure (SMILES) | viability
1 | O=c1c(O[C@@H]2O[C@H](CO)[C@@H](O)[C@H](O)[C@H]2O)c(-c2ccc(O)c(O)c2)oc2cc(O)cc(O)c12 | 95.2% [at 20 µM] (inactive)
2 | O=C(COC(=O)CN1C(=O)c2ccccc2C1=O)Nc1ccc(S(=O)(=O)N2CCCC2)cc1 | 90.3% [at 20 µM] (inactive)
3 | CSc1cccc(NC(=S)N(CCCN2CCCC2)Cc2cccn2Cc2ccc(Cl)cc2)c1 | 81% [at 20 µM] (inactive)
4 | CC(=O)OCCCNc1cc(Sc2ccc(C)cc2)c2nonc2c1[N+](=O)[O-] | 87% (inactive)
5 | Cc1cc(C)c(NC(=O)Cn2nnc(C(=O)Nc3ccc(F)cc3F)c2N)c(C)c1 | 88.5% [at 20 µM] (inactive)
6 | Cn1c(CCN2CCCCC2)nc2cc(NC(=O)COc3ccc([N+](=O)[O-])cc3)ccc21 | 81.4% (inactive)
7 | COc1ccc(-n2c(=S)[nH]c3cc(C(=O)NCc4cccnc4)ccc3c2=O)c(OC)c1 | 86.9% [at 20 µM] (inactive)
8 | Cc1ccc(-n2ncc(C(=O)Nc3ccc(Cl)cc3)c2C2CCNCC2)cc1C | 82.5% [at 20 µM] (inactive)
9 | CN1CCN(C(=O)CCN2C(=O)/C(=C\c3ccc(Cl)cc3Cl)SC2=S)CC1 | 82.2% (inactive)
10 | CCn1nc(C)c(CN2CCC(C(=O)Nc3cccc(-c4cccc(F)c4)c3)CC2)c1C | 79.2% (inactive)
11 | O=C(Nc1cccc(Cl)c1)Nc1cc(S(=O)(=O)N2CCCCC2)ccc1Cl | 70.3% [at 20 µM] (inactive)
12 | CCCN(CCC)CCCNC(=S)Nc1ccc2nc(N3CCCC3)cc(C)c2c1 | 78% [at 20 µM] (inactive)
13 | COc1cc(/C=C/C(=O)c2ccc(NS(=O)(=O)c3ccc(C)cc3)cc2)cc(OC)c1O | 75.7% (inactive)
14 | CCCN1CCN(CCCNC(=O)c2cc3c(s2)-c2ccccc2OC3)CC1 | 74.4% (inactive)
15 | CC(C)c1cc(C(=O)OCC(=O)NC(=O)NCc2ccco2)c(O)c(C(C)C)c1 | 89% [at 20 µM] (inactive)
